PubChem BioAssay AID1851 (National Center for Advancing Translational Sciences (NCATS), 2009)
About 5,100 (32%) of roughly 16,000 compounds were called active. Roughly 25% stayed inconclusive and do not appear here. Some of the results follow. More than one record can exist for a structure, and the calls need not agree. Values without a mark were called inactive. The call rests on the fitted dose curve; in most records, active means well fitted curve in the direction sought with a large enough effect; inconclusive means small, poorly fitted or top-dose-only effect, or effect the other way; inactive means no such curve, though single readings can be large or run the other way.

Biological target: Cytochrome P450 3A4 (Homo sapiens) (UniProt P08684)
Sequence (P08684 whole entry, looked up): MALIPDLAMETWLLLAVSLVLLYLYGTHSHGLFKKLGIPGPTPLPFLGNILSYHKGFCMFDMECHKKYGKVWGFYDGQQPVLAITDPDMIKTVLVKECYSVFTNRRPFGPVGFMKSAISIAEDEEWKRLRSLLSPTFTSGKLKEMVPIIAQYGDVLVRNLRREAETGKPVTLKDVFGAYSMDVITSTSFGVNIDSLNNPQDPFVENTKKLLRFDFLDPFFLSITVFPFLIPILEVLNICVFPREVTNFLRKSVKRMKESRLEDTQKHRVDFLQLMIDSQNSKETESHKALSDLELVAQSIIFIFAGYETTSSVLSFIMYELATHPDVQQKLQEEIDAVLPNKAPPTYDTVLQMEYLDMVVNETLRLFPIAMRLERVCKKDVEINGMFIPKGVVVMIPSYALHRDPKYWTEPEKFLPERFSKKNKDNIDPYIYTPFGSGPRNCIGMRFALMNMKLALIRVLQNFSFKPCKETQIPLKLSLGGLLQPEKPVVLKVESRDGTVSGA
Test: Cytochrome panel assay with activity outcomes
Conditions: recombinant CYP, pro-luciferin dealkylation, luminescence, p450-cyp3a4; series mostly up to 57.1 µM; activity, negative = inhibition: at the top concentration
On the % scale 0 is the no-effect control and ±100 the full control effect.

Row | Compound | activity, negative = inhibition | AC50
1 | COC(=O)Cn1c(=N)n(CCN2CCCCC2)c2ccccc21 | 1.03% | –
2 | COc1ccccc1CNc1ncncc1-c1ccccc1OC | – | 0.2 µM (active)
3 | CC[C@@]1([N+](=O)[O-])C[C@H]2C=C[C@@H]1C2 | -4.49% [at 11.4 µM] | –
4 | C/C=C\C1=C(CO)C(=O)C2O[C@]2(CC=C(C)C)C1=O (stereo not given in full) | -13.4% [at 11.4 µM] | –
5 | Cc1onc(-c2ccccc2Cl)c1C(=O)Nc1nnc(Cc2ccc(Cl)cc2)s1 | – | 3.16 µM (active)
6 | COc1ccc(S(=O)(=O)NC2(C(F)(F)F)N=C3SCCN3C2=O)cc1 (stereo not given) | -11.2% | –
7 | CC1CCC(NC(=O)CC(C)(C)Cc2nc3ccccc3c(=O)[nH]2)CC1 (stereo not given) | 13.9% | –
8 | O=C(c1ccncc1)N1CCC[C@@]2(CCN(Cc3ccccc3)C2)C1 | – | 15.8 µM (active)
9 | CCc1cccc(N(C)C(N)=Nc2cccc3ccccc23)c1 | -18% | –
10 | CCC(C)NC(=O)CCS(=O)(=O)c1ccc(Br)s1 (stereo not given) | – | 0.891 µM (active)
11 | O=C(NC(=S)N(Cc1ccccc1)Cc1ccccc1)c1ccccc1F | – | 15.8 µM (active)
12 | O=C(/C(=C/c1ccc(Cl)cc1)c1nc2ccccc2[nH]1)c1ccccc1 | – | 3.55 µM (active)
13 | c1ccc(CCN2CCN=C2Cc2ccccc2)cc1 | 7.9% [at 11.4 µM] | –
14 | CCOC(=O)N/N=C1/C[C@@H](O)[C@@H](O)[C@@H]2[C@@H]3C(=O)N(C4CCCCC4)C(=O)[C@H]3CC[C@@H]12 | -20.8% [at 11.4 µM] | –
15 | CO[C@@H]1COC(=O)[C@H]2CCCN2C(=O)[C@@H](C)COC(=O)C/C=C\[C@H]1C | -15.8% [at 11.4 µM] | –
16 | CC(=O)N(C)c1nnc(-c2cnccn2)s1 | -0.972% | –
17 | CC1=C(C(=O)Nc2cccnc2)C(c2cccnc2)n2nc(-c3cccs3)nc2N1 (stereo not given) | – | 14.1 µM (active)
18 | COCCNc1ccnc(-c2ccccc2CN(C)C)n1 | -19.7% | –
19 | c1ccc2c(CSc3nnc(-c4ccncc4)o3)cccc2c1 | – | 15.8 µM (active)
20 | Cn1c(Cc2cccc3ccccc23)nnc1SCC(=O)N1CCN(c2ccccc2)CC1 | – | 1.58 µM (active)
21 | Cc1nc2sccc2c(=O)n1-c1cccc(Cl)c1 | 17.4% [at 11.4 µM] | –
22 | O=C(NC1CCCCC1)C(c1ccccc1)N1CCOCC1 (stereo not given) | – | 11.2 µM (active)
23 | Cc1ccc(S(=O)(=O)N[C@H]2COC(=O)C/C=C\[C@@H](C)COC(=O)C/C=C\[C@@H]2C)cc1 | -13.2% [at 11.4 µM] | 3.16 µM (active)
24 | COc1ccc(CCNC(=O)c2ccccc2NC(=O)c2ccco2)cc1OC | – | 7.08 µM (active)

Row | Compound | activity, negative = inhibition | AC50
25 | CC(C)(CO[C@H]1C[C@H]2CC[C@@]1(C)C2(C)C)[N+](=O)[O-] | -5.92% [at 11.4 µM] | –
26 | COc1cccc(Nc2ncc3nc(C)c(=O)n(CCC#N)c3n2)c1 | – | 12.6 µM (active)
27 | Cc1cc(C)n(-c2nnc(C)n2/N=C/c2ccccc2OCc2ccccc2Cl)n1 | – | 2.24 µM (active)
28 | COc1ccc(CC(=O)O/N=C(\N)Cc2ccc(OC)cc2)cc1 | – | 10 µM (active)
29 | CC1CCN(CCCn2c(=S)[nH]c3ccc(N4CCOCC4)cc3c2=O)CC1 | -10.7% | –
30 | C[N+]1(CCC[N+]2(C)C[C@H]3[C@H](C2)[C@H]2C=C[C@@H]3CC2)CCOCC1 (stereo not given in full) | 31.7% [at 11.4 µM] | –
31 | Cc1ccc(S(=O)(=O)N[C@H]2COC(=O)CC=C[C@@H](C)[C@H]3C=C[C@H](O)[C@@H](COC(=O)CC=C[C@H]2C)O3)cc1 | -9.33% [at 11.4 µM] | 3.16 µM (active)
32 | Cn1sc(NC(=O)c2ccccc2)nc1=O | 0.56% | –
33 | COc1ccccc1-c1ccc2ncnc(Nc3ccccc3)c2c1 | – | 12.6 µM (active)
34 | CCOc1cc(NC(=O)c2ccccc2[N+](=O)[O-])c(OCC)cc1NC(=O)CC(C)C | 3.38% [at 2.29 µM] | –
35 | CC1(C)Oc2cc(N)c([N+](=O)[O-])cc2O1 | -22% | –
36 | COC(=O)C1CC1C(NC(=O)[C@H]1CCCCN1)c1ccccc1 (stereo not given in full) | – | 10 µM (active)
37 | Nc1ccc(N2C(=O)c3ccccc3C2=O)c(Cl)c1 | – | 15.8 µM (active)
38 | O=c1onc(-c2cccs2)n1Cc1ccccc1 | 0.721% | –
39 | COc1ccccc1CNc1nc(-c2ccc3c(c2)OCO3)nc2ccccc12 | – | 1.26 µM (active)
40 | O=C(O)c1nnsc1-c1csnn1 | -19.7% [at 11.4 µM] | –
41 | CCN1C(=O)CC(N2CCN(CC(=O)NC(C)C)CC2)C1=O (stereo not given) | 1.59% | –
42 | CC1(C)Cc2c(sc3c2C(=O)N(c2ccccc2)C2=NCCN23)CS1 | -23.7% | –
43 | O=C(O)CSCCc1ccccc1 | 0.346% [at 11.4 µM] | –
44 | N#CCCn1c(=O)c(CCc2ccccc2)nc2cnc(Oc3ccccc3)nc21 | – | 2.51 µM (active)
45 | O=S(=O)(c1ccccc1)N1CCC[C@@]2(CCN(c3ccncc3)C2)C1 | – | 3.98 µM (active)
46 | N#Cc1c(-c2ccccc2)nc2n(c1=O)CCS2 | -1.65% | –
47 | CN(C)/N=N\c1nc[nH]c1C(N)=O | -4.61% [at 25.6 µM] | –
48 | CC1=NC(C)(C)Cc2ccccc21 | -15.9% | –
